Screens as filed in PubChem BioAssay.
Only a selection was taken, and hits are over-represented in it overall.
ST2 IL33 inh – IL1RL1 inhibition | Q01638 | AlphaLISA ST2-Fc/biotin-IL-33 interaction, 1 h | inhibition, % for hits at 17 µM | 78,000 tested, 2.3% active | AID 1259354; in the data active = inhibition above about 30%
Target sequence (Q01638 whole entry, looked up): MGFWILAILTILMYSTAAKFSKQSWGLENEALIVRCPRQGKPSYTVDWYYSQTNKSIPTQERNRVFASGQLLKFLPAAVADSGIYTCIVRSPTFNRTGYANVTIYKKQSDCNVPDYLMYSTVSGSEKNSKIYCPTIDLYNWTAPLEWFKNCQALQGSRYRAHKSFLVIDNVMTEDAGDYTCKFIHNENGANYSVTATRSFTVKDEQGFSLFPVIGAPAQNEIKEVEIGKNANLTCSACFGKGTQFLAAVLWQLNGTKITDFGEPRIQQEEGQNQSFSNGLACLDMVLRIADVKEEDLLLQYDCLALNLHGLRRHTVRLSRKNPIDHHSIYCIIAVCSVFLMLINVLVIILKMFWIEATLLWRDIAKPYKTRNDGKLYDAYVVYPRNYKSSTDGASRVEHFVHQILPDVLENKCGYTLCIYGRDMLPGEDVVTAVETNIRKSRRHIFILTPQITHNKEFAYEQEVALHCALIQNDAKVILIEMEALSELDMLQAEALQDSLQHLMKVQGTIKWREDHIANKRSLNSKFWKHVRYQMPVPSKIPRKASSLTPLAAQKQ
An asterisk follows results filed as active; i = inactive; ! = not confirmed by another sample.

SMILES	ST2 IL33 inh
CCSc1nnc2c(n1)OC(c1ccc(OC)c(OC)c1)Nc1ccccc1-2 (stereo not given)	i
COc1cc(/C=C(\C#N)c2nc3ccccc3s2)cc(OC)c1OC	34.0%*
O=c1[nH]c2ccc(N=Cc3cc(O)ccc3Br)cc2[nH]1	i
O=C(N[C@H]1C[C@H]2C(=O)NC[C@@H](CCC(=O)N3CCN(c4ccccn4)CC3)N2C1)c1cccs1	33.0%*
Cc1ccc(NC(=O)c2cc3ccccc3o2)c([N+](=O)[O-])c1	i
COc1ccc2cc(C(=O)Nc3ccccc3)c(=Nc3ccc(C#N)cc3)oc2c1	i
Cc1ccc(C(=O)n2nc(C)c(Sc3ccccc3)c2C)cc1	i
CC(=O)N[C@H]1CC[C@]2(C)CCC([C@H](C)C(=O)NCCN3CCOCC3)[C@H](O)[C@H]2[C@@H]1C (stereo not given in full)	i
OCCCn1c(-c2ccc(F)cc2)csc1=Nc1ccc(Cl)cc1	46.0%*
CCNc1nc(C)c(C(=O)N2CCN3CCN(C)C(=O)C3C2)s1 (stereo not given)	i
Cc1noc2ncnc(N3CCC(N4CCCC(C(=O)N5CCCC5)C4)CC3)c12 (stereo not given)	i
Cc1ccc(N2CN=c3s/c(=C\c4ccco4)c(=O)n3C2)cc1	34.0%*
CCCN(CCC)CCCNC(=O)c1cc2cc3ccc(OC)cc3nc2o1	i
Cc1ccc(S(=O)(=O)N2CCN(c3nc(C)cc(N4CCCC4)n3)CC2)c(C)c1	i
COc1ccc(CC(=O)Nc2ccc(I)cc2)cc1	i
CCCOc1ccc(-c2nc(NCCN)c3ccccc3n2)cc1	i
NC(=O)CSc1nc2c([nH]c3ccccc32)c(=O)n1-c1ccccc1	i
CCOc1ccc(C2C3=C(CCCC3=O)Nc3nc(SCc4ccccc4)nn32)cc1 (stereo not given)	i
Cc1cc(C)n(-c2ccc(NC(=O)C3CCCCN3C(=O)C(=O)c3ccccc3)cc2)n1 (stereo not given)	i
O=[N+]([O-])c1ccc(Sc2c(-c3ccccc3)nc3sccn23)cc1	32.0%*
COc1ccc(Cl)cc1NC(=O)c1cc2c(=O)n3ccccc3nc2s1	37.0%*
COc1cccc2cc(-c3nc(-c4ccc(Cl)cc4)cs3)c(=O)oc12	i
Cc1cc(C=Nc2ccc(-c3nc4ccccc4o3)c(O)c2)c(O)c([N+](=O)[O-])c1	30.0%*
O=C(CCN1Cc2ccccc2C1=O)N1CCOC(Cc2ccccc2)C1 (stereo not given)	i
COc1ccc(Nc2cc(C)nc(Nc3ccc(NC(=O)C4CCCCC4)cc3)n2)cc1	34.0%*
SMILES	ST2 IL33 inh
CN(C)CCNC(=O)CN1C(=O)CSc2ccc(S(=O)(=O)N3CCCC3)cc21	i
COc1ccc(NS(=O)(=O)c2ccc(NC(=O)c3ccc([N+](=O)[O-])cc3)cc2)nn1	i
O=C1CN(c2cc(Cl)cc(Cl)c2)S(=O)(=O)c2ccccc2N1	i
CCc1ccc(CN2CCSCC2)cc1	i
O=C(NC1CCCCCCC1)c1ccccc1	i
N#CCCN(CCC#N)S(=O)(=O)c1ccc(C(=O)Nc2nnc(C3CC3)o2)cc1	i
O=C1CCCc2oc3c(Br)cc(NS(=O)(=O)c4cccc5ccccc45)cc3c21	i
O=S(=O)(Nc1ccc(F)cc1F)c1ccc(F)cc1	i
N#Cc1nc(COc2ccccc2Cl)oc1N1CCC(C(N)=O)CC1	i
Cc1cc(C)c(S(=O)(=O)n2cnc3ccccc32)c(C)c1	i
Nc1ccc(-c2nc3ccc(-c4nc5ccc(N)cc5[nH]4)cc3[nH]2)cc1	35.0%*!
O=C(Cc1cccs1)NC1C2CC3CC(C2)CC1C3 (stereo not given)	i
COc1cc(C2C(C(=O)OC(C)C)=C(C)N=C3SCCC(=O)N32)ccc1OCCC(C)C (stereo not given)	i
CN1CCN([C@@H]2[C@H](O)[C@H](CO)O[C@@H]2CNC(=O)Nc2cccc(Cl)c2)CC1	i
CCOC(=O)C1=C(C)NC2=C(C(=O)C(C(=O)OC)C(C)C2)C1c1coc2ccccc2c1=O (stereo not given)	i
Cc1ccc(-n2c(SCC(=O)Nc3cc(C)ccc3C)nc3c(c2=O)SCC3)cc1	i
COc1ccc(S(=O)(=O)N2CCC3(CCNCC3)C2)cc1F	i
C=CCN1C(=Nc2cccnc2)SCC1(O)c1ccccc1 (stereo not given)	53.0%*
Cc1nc(C(=O)N2CCc3c(c(C(=O)N4CCOCC4)nn3CCc3ccccc3)C2)cs1	i
O=C1c2ccccc2C(=O)N1CNc1ccc(Cl)c(Cl)c1	i
COc1cc(Cn2ccnc2-c2ccc3c(c2)OCO3)cc(OC)c1OC	i
COc1ccc(Nc2cc(C)nc(-c3ccccc3)n2)cc1	i
O=C(c1cccc([N+](=O)[O-])c1)N1CCOCC1	i
Cc1ccc(S(=O)(=O)N(Cc2ccc([N+](=O)[O-])cc2)C(C)(C)C)cc1	i
Cc1ccc(-c2noc(COc3ccccc3Cl)n2)cc1	i
SMILES	ST2 IL33 inh
CCO[C@H]1COC[C@@H]1NC(=O)C1(Oc2cccnc2C)CCNCC1	i
COc1ccc(-n2nc(C(=O)NC3CC3)c3c4ccccc4n(C)c3c2=O)cc1Cl	i
CN1CCC(Cc2noc(-c3nn(C)c4c3CCCC4)n2)CC1	i
Cc1ccc2nc(SCC(=O)c3ccc4c(c3)OCO4)[nH]c2c1	i
CCc1ccccc1NS(=O)(=O)c1ccc(Br)s1	i
O=C(NC(c1ccco1)C(F)(F)F)c1coc(Cn2cnc3ccccc32)n1 (stereo not given)	i
CC1(C)CC2CC(C)(CN2C(=O)c2cc(-c3ccc4c(c3)OCO4)on2)C1 (stereo not given)	i
CC(C)=CCC/C(C)=C\CN1CC23C=CC(O2)C(C(=O)O)C3C1=O (stereo not given)	i
COC(=O)c1ccc(C(=O)Nc2nc3ccc4nc(C)sc4c3s2)cc1	30.0%*
COc1cc(Br)c(/C=C2\C(=O)N(c3ccccc3)N=C2C)cc1OC	i
Cc1cccc(N=Cc2nc(-c3ccc(Cl)cc3)oc2O)n1	i
O=C(c1ccc([N+](=O)[O-])cc1)N1CCN(c2ccccn2)CC1	i
CCOc1ccc(N2C(=O)S/C(=C\c3ccc(O)cc3)C2=O)cc1	i
Nc1ccc(Oc2ccc(N)c(N)c2)cc1	44.0%*
COC(=O)[C@@H]1Cc2ncn(C(C)C)c2CN1C(=O)c1ccc(N(C)C)cc1	i
Nc1nonc1-c1noc(COc2ccc(Cl)cc2)n1	i
Cc1ccc(C(=O)O)cc1NS(=O)(=O)c1ccc2c(c1)c(=O)n(C)c(=O)n2C	i
COc1ccccc1N1C(=N)S/C(=C/c2ccc(Br)c([N+](=O)[O-])c2)C1=O	i
COc1ccc(C=Nc2sc3c(c2C#N)CCC(C)C3)cc1OC (stereo not given)	39.0%*
O=C1Nc2ccccc2N(O)N1c1ccccc1I	i
